Test results published in PubChem BioAssay (Tox21).
“And” between values parts separate entries of the source, which are not always exact repeats. Identical values can stand only once. Inconclusive results are not listed. Entries that show only a call come without a potency. A structure can be active in one record and inactive in another. The source made the active and inactive calls. Calls follow the shape of the dose curve; as a rule, active = well fitted cell-killing curve with a large enough effect in the repeat runs; inconclusive = weak or mixed curves, or effect the other way; inactive = no such curve, though single readings can be large or run the other way.

Assay: qHTS assay for identifying genotoxic compounds that show differential cytotoxicity against isogenic chicken DT40 cell lines with known DNA damage response pathways - Rev3 mutant cell line (AID 743014); also: nearly all actives have a fitted effect of over 55% in size
Details: chicken DT40 Rev3-/- viability, CellTiter-Glo, 40 h; series mostly up to 68.4 µM
Source text: National Center for Advancing Translational Sciences [NCATS]
NIH Chemical Genomics Center [NCGC]
U.S. Environmental Protection Agency [EPA]
National Institutes of Environmental Health Sciences [NIEHS]
National Toxicology Program [NTP]
U.S. Food and Drug Administration [FDA]
DNA repair pathways play a critical role in cellular homeostasis by repairing DNA damage induced by endogenous processes and xenobiotics. Isogenic chicken DT40 cell lines deficient in different DNA repair pathways can be used to identify genotoxic compounds and aid in characterizing the nature of the DNA damage induced. Two DNA repair-deficient cell lines with disrupted genes, Rad54/Ku70 or Rev3, were used to screen the Tox21 10K compound library. Possible genotoxicity was based on the presence of a significant increase in cytotoxicity in one or more of the DNA repair-deficient cell lines compared to that observed in the parental DNA repair-proficient cell line. CellTiter Glo viability assay (Promega, Madison, WI) was used to measure cell viability in these cells after compound treatment. This assay includes the data from the Rev3 mutant cell line.
Tox21 Assay Protocol Summary:
300 DT40 mutant cells in 5 uL/well were dispensed into white, solid-bottom 1536-well plates using a Multidrop Combi (ThermoFisher Scientific, Waltham, MA) dispenser. After the assay plates were incubated at 37 C/5% CO2 for approximately 0.5 hour, 23 nL of compounds dissolved in DMSO, positive controls or DMSO only was transferred into the assay plate by a pintool work station (Kalypsys, San Diego, CA). The assay plates were incubated at 37 C/5% CO2 for 40 hours. After 5 uL per well of CellTiter-Glo reagent was added into each well of the assay plates, the plates were incubated for 30 min at room temperature and the luminescence intensity of the plates was measured using a ViewLux (PerkinElmer, Shelton, CT) plate reader.
Potency is read from the fitted curve at half-maximal effect.

**Q.** Which Potency does the source give for `CN[C@@H]1[C@H](O[C@H]2[C@H](O[C@H]3[C@H](O)[C@@H](O)[C@H](N=C(N)N)[C@@H](O)[C@@H]3N=C(N)N)O[C@@H](C)[C@]2(O)CO)O[C@@H](CO)[C@H](O)[C@H]1O` here?
**A.** inactive

**Q.** For `CC(CN1c2ccccc2Sc2ccc(S(=O)(=O)N(C)C)cc21)N(C)C` (stereo not given), which Potency is on record?
**A.** 26.6 µM (active)

**Q.** For `CCNC(=O)[C@@H]1CCCN1C(=O)[C@H](CCCN=C(N)N)NC(=O)[C@H](CC(C)C)NC(=O)[C@@H](Cc1c[nH]c2ccccc12)NC(=O)[C@H](Cc1ccc(O)cc1)NC(=O)[C@H](CO)NC(=O)[C@H](Cc1c[nH]c2ccccc12)NC(=O)[C@H](Cc1cnc[nH]1)NC(=O)[C@@H]1CCC(=O)N1`, which Potency is on record?
**A.** 1.19 µM (active)

**Q.** Which Potency does the source give for `COC(=O)[C@H]1[C@H]2C[C@@H]3c4[nH]c5ccccc5c4CCN3C[C@H]2C[C@@H](OC(=O)c2cc(OC)c(OC)c(OC)c2)[C@@H]1OC` here?
**A.** 1.68 µM (active) and 21.1 µM (active)

**Q.** With `CC(=O)c1ccc2c(c1)N(CCCN1CCN(CCO)CC1)c1ccccc1S2` as the molecule, how does the Potency read?
**A.** 26.6 µM (active)

**Q.** Which Potency does the source give for `CC(=O)[C@@]1(O)CC[C@H]2[C@@H]3C=C(Cl)C4=CC(=O)CC[C@]4(C)[C@H]3CC[C@@]21C` here?
**A.** 23.7 µM (active)

**Q.** With `C[C@]12CC[C@@H]3c4ccc(OC(=O)c5ccccc5)cc4CC[C@H]3[C@@H]1CC[C@@H]2O` as the molecule, how does the Potency read?
**A.** 9.44 µM (active)

**Q.** Which Potency does the source give for `CCC(CN)CC(C)CCNCC(O)CNCC(C)CC(CC)CN` (stereo not given) here?
**A.** inactive

**Q.** With `CCC(=O)NS(=O)(=O)c1ccc(-c2c(-c3ccccc3)noc2C)cc1` as the molecule, how does the Potency read?
**A.** inactive

**Q.** For `O=C(O)CCC/C=C\C[C@@H]1[C@@H](/C=C/[C@@H](O)COc2cccc(C(F)(F)F)c2)[C@H](O)C[C@@H]1O`, which Potency is on record?
**A.** inactive

**Q.** For `C[N+]1(C)[C@@H]2CC(OC(=O)C(O)(c3cccs3)c3cccs3)C[C@H]1[C@@H]1O[C@@H]12` (stereo not given in full), which Potency is on record?
**A.** inactive

**Q.** With `CO[C@H]1C[C@H](O[C@@H]2/C(C)=C/C[C@@H]3C[C@@H](C[C@]4(CC[C@H](C)[C@@H](C5CCCCC5)O4)O3)OC(=O)[C@@H]3C=C(C)/C(=N/O)[C@H]4OC/C(=C\C=C\[C@@H]2C)[C@]43O)O[C@@H](C)[C@@H]1O` as the molecule, how does the Potency read?
**A.** inactive

**Q.** For `CC(=O)Oc1c(C)cc(OCC(O)CNC(C)C)c(C)c1C` (stereo not given), which Potency is on record?
**A.** inactive

**Q.** With `CNC(C)CCC=C(C)C` (stereo not given) as the molecule, how does the Potency read?
**A.** 29.8 µM (active)

**Q.** For `O=S(=O)(O)c1cc(O)c2c(N=Nc3ccc(Nc4ccccc4)c4c(S(=O)(=O)O)cccc34)cc(S(=O)(=O)O)cc2c1`, which Potency is on record?
**A.** 11.9 µM (active)

**Q.** With `CCCc1ccc(C(=O)O)cc1` as the molecule, how does the Potency read?
**A.** inactive

**Q.** Which Potency does the source give for `CCSc1ccc2c(c1)N(CCCN1CCN(C)CC1)c1ccccc1S2` here?
**A.** 14.3 µM (active)

**Q.** For `CS(=O)(=O)NC(=O)CCC/C=C\C[C@H]1C(=O)C[C@@H](O)[C@@H]1/C=C/[C@H](O)COc1ccccc1`, which Potency is on record?
**A.** inactive

**Q.** For `CCCCCCCN(CC)CCCC(O)c1ccc(NS(C)(=O)=O)cc1` (stereo not given), which Potency is on record?
**A.** 26.6 µM (active)

**Q.** Which Potency does the source give for `C[C@]12CC[C@@H]3c4ccc(O)cc4CC[C@H]3[C@@H]1CC[C@@H]2OP(=O)(O)O` here?
**A.** inactive

**Q.** Which Potency does the source give for `C/C=C1\NC(=O)[C@H]2CSSCC/C=C/[C@H](CC(=O)N[C@H](C(C)C)C(=O)N2)OC(=O)C(C(C)C)NC1=O` (stereo not given in full) here?
**A.** 0.0012 µM (active)

**Q.** Which Potency does the source give for `CC(C)N=c1cc2n(-c3ccc(Cl)cc3)c3ccccc3nc-2cc1Nc1ccc(Cl)cc1` here?
**A.** 11.4 µM (active)

**Q.** With `Cn1cc(NC(=O)c2cc(NC(=O)c3cc(NC=O)cn3C)cn2C)cc1C(=O)NCCC(=N)N` as the molecule, how does the Potency read?
**A.** inactive

**Q.** Which Potency does the source give for `COCC1=C(C(=O)OC(C)OC(=O)OC(C)C)N2C(=O)[C@@H](NC(=O)/C(=N\OC)c3csc(N)n3)[C@H]2SC1` (stereo not given in full) here?
**A.** 2.37 µM (active) and inactive

**Q.** Which Potency does the source give for `CC[C@H](CC[C@@H](C)[C@H]1CC[C@H]2[C@@H]3CC=C4C[C@@H](O)CC[C@]4(C)[C@H]3CC[C@]12C)C(C)C` here?
**A.** inactive

**Q.** With `CO/N=C(\C(=O)N[C@@H]1C(=O)N2C(C(=O)O)=CCS[C@H]12)c1csc(N)n1` as the molecule, how does the Potency read?
**A.** inactive

**Q.** For `CCN(CC)CCOC(=O)c1ccc(N)cc1Cl`, which Potency is on record?
**A.** inactive

**Q.** For `CN1CCN(C(c2ccccc2)c2ccc(Cl)cc2)CC1` (stereo not given), which Potency is on record?
**A.** 10.1 µM (active)

**Q.** For `NCCCNCCCCNC(=O)C(O)NC(=O)CCCCCCN=C(N)N` (stereo not given), which Potency is on record?
**A.** 1.68 µM (active)

**Q.** Which Potency does the source give for `CC(C(=O)O)c1ccc(N2Cc3ccccc3C2=O)cc1` (stereo not given) here?
**A.** inactive

**Q.** For `CC1CS(=O)(=O)CCN1/N=C/c1ccc([N+](=O)[O-])o1` (stereo not given), which Potency is on record?
**A.** inactive

**Q.** With `NC(=O)Oc1ccc(Cc2ccccc2)cc1` as the molecule, how does the Potency read?
**A.** inactive

**Q.** Which Potency does the source give for `C#CCC(Cc1cnc2nc(N)nc(N)c2n1)c1ccc(C(=O)N[C@@H](CCC(=O)O)C(=O)O)cc1` (stereo not given in full) here?
**A.** 0.0168 µM (active)

**Q.** Which Potency does the source give for `CCCC(=O)Nc1ncnc2c1ncn2[C@@H]1O[C@@H]2COP(=O)(O)O[C@H]2[C@H]1OC(=O)CCC` here?
**A.** inactive

**Q.** For `COc1cc([C@@H]2c3cc4c(cc3C(O[C@@H]3O[C@@H]5CO[C@@H](C)O[C@H]5[C@H](O)[C@H]3O)C3COC(=O)[C@@H]32)OCO4)cc(OC)c1OP(=O)(O)O` (stereo not given in full), which Potency is on record?
**A.** 1.68 µM (active) and 2.37 µM (active)

**Q.** With `Cc1cccc(C)c1Nc1ncccc1C(=O)O` as the molecule, how does the Potency read?
**A.** inactive

**Q.** Which Potency does the source give for `O=P(O)(O)C(Sc1ccc(Cl)cc1)P(=O)(O)O` here?
**A.** inactive

**Q.** For `CCOC(=O)[C@H](CCc1ccccc1)N[C@H]1CCCN2CCC[C@@H](C(=O)O)N2C1=O`, which Potency is on record?
**A.** inactive

**Q.** For `CCCCC(F)(F)[C@@]1(O)CC[C@H]2[C@@H](CC(=O)[C@@H]2CCCCCCC(=O)O)O1`, which Potency is on record?
**A.** inactive

**Q.** Which Potency does the source give for `COc1cc([C@@H]2c3cc4c(cc3C(O[C@@H]3O[C@@H]5COC(c6cccs6)O[C@H]5[C@H](O)[C@H]3O)C3COC(=O)[C@@H]32)OCO4)cc(OC)c1O` (stereo not given in full) here?
**A.** 0.0119 µM (active)
